Screening results from PubChem BioAssay.
Lassa entry inh = blocks Lassa virus binding to or entry into cells; Lassa virus pseudotype entry inhibition, cell reporter; Potency, µM (doses to about 37.9 µM), for the others: at the top dose activity change, negative = inhibition, most hits filed as inhibitors; 300,000 tested, 1.2% active; AID 540256; calls by dose curve; tested in HEK293 cells; further: potency means the concentration at half of the fitted maximal effect; nearly all actives have a fitted effect of over 50% in size
HCV inh = inhibitors of hepatitis C virus infection | Huh7.5.1 HCVcc-Cre infection, luciferase reporter, 44 h | Potency, µM (highest dose often 41.8 µM), inactives show top-dose activity change, negative = inhibition, actives largely listed as inhibitors | 340,000 tested, 3.4% active; active means well fitted inhibition curve with a large enough effect; inconclusive means small, poorly fitted or top-dose-only effect, or another doubt; inactive means no such curve, though single readings can be large or run the other way; further: potency means the concentration at half of the fitted maximal effect
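Cells (1,000/well) were plated 4 h before compound, then infected with HCVcc-Cre virus (~0.5 moi). After 44 h further culture, infection was read as luciferase luminescence following a 15 min substrate incubation at room temperature.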
HCMV inh = blocks human cytomegalovirus replication. HFF cells, HCMV-luciferase reporter, 72 h; hits give low values. AID 1259415. activity change, negative = inhibition, % at 57.5 µM. 410,000 tested, 4.5% active; in the data active means activity change below about -60%; inconclusive means no clear call, values can overlap the other calls; inactive means above about -39%
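Compounds were evaluated in HFFs infected with an HCMV luciferase reporter virus (MOI 1 PFU/cell). Luciferase in lysates collected 72 h post infection served as the replication measure.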
Marburg entry inh = blocks Marburg virus binding to or entry into cells. Marburg virus pseudotyped entry inhibition, cell reporter. Potency, µM (top dose mostly 37.8 µM), without a hit: at the top dose activity change, negative = inhibition, usual class: inhibitors. 300,000 tested, 1.8% active. AID 540276; calls by dose curve; tested in HEK293 cells; further: potency means the concentration at half of the fitted maximal effect
FMDV antiviral = foot and mouth disease virus antiviral activity | FMDV antiviral cell-based qHTS | Potency, µM (titrated, usually from 57.9 µM), for inactives: at the top dose activity change, negative = inhibition, actives largely listed as inhibitors | 410,000 tested, 1.2% active | AID 1159524; calls by dose curve; tested in HEK293T cells; further: read-out not given here; potency means the concentration at half of the fitted maximal effect; nearly all actives have a fitted effect of over 45% in size
The depositor's hits bear a star; ? = inconclusive; · = no result given; [ ] = dose if it differs, or a comment. Shown are actives, neighbours in structure and some others; about 7.9% of the full set was active somewhere. On the % scale 0 is the no-effect control and ±100 the full control effect.

SMILES	Lassa entry inh	HCV inh	HCMV inh	Marburg entry inh	FMDV antiviral
COc1ccc2oc(C(=O)NCC(c3ccco3)N(C)C)c(C)c2c1 (stereo not given)	-7%[46.1 µM]	-22%	0	0%	55%
COC(=O)c1[nH]c2c(c1C)C(=O)CC(c1cccs1)C2 (stereo not given)	?	?	-76*	?	-4%
Cc1ccccc1C(=O)NC1(C(F)(F)F)C(=O)Nc2c1c(=O)[nH]c(=O)n2-c1ccc(F)cc1 (stereo not given)	3%[46.1 µM]	·	23	-2%[46.1 µM]	-3%
Cc1cc2nc(CN(Cc3ccccc3)Cc3nc4cc(C)c(C)cc4[nH]3)[nH]c2cc1C	·	·	-12	·	·
NC(=O)N=Nc1c(O)[nH]c2ccc([N+](=O)[O-])cc12	·	5%	-20	·	-13%
CCc1nn2c(=O)cc(COC(=O)c3cccc(NC(=O)c4ccccc4C)c3)nc2s1	?	·	29	·	-2%
COc1cccc(/C=C(/C(=O)OCC(=O)NC2CCCCCCC2)c2ccccc2)c1	-8%	11µM*	?	-12%	?
CCn1cc(C(=O)NCCCOC(C)C)c(=O)c2cc(S(=O)(=O)N3CCc4ccccc4C3)ccc21	-11%[46.1 µM]	·	-27	0%[46.1 µM]	2%
COCC(=O)Nc1sc2c(c1C(=O)OC)CCC(C)C2 (stereo not given)	16%	7.1µM*	-8	-1%	7%
CCCCC(=O)c1c(O)c2ccccc2oc1=O	4%	-4%	0	0%	11%
COc1ccc(-n2nnnc2SCC(=O)Nc2ccccc2N2CCOCC2)cc1OC	·	-1%	-35	·	-20%
CC1=NOC(=O)/C1=C\c1ccc(-c2ccc(Cl)cc2Cl)o1	?	-17%	-75*	1%	?
COc1ccc(-c2cc(-c3ccccc3)nc(N3CCCC3)n2)cc1OC	-6%	3.5µM*	2	-28%	-12%
ClCc1csc(-c2ccc(Cl)cc2)n1	11%	25%	-40	-4%	3%
NCCn1cc(-c2cc(Cl)c(N)c(Cl)c2)ncc1=O	·	·	12	·	·
CCOC(=O)COn1c(=O)c(-c2ccc(OC)cc2)[n+]([O-])c2ccccc21	?	18%	-61*	-1%[46.1 µM]	8%
Cc1cc(C)c(NC(=O)C2CCN(S(=O)(=O)c3c(C)noc3/C=C/c3ccccc3F)CC2)c(C)c1	11%[46.1 µM]	·	-19	·	-6%
Cc1cccc(/C=N/NC(=O)Cc2ccc(Cl)cc2)c1O	·	13µM*	-89*	·	15%
Cc1nn(-c2ccccc2)c(C)c1NC(=O)COC(=O)CC(C)c1ccccc1 (stereo not given)	6%	?	-63*	27%[46.1 µM]	-11%
Cc1cc(C)cc(C(=O)NCCn2cc(C(=O)N3CCSCC3)nn2)c1	·	·	·	·	-2%
Cc1ccc(NC(=O)CN(C)C(=O)COC(=O)c2ccc(NC(=O)CC#N)cc2)cc1	5%	9%	-34	-13%	-17%
CC(=O)OC[C@H]1O[C@H](CC=NO[C@@H](C)c2cc(-c3c(C)cc(C)cc3C)no2)C=C[C@@H]1OC(C)=O	·	·	·	-3%[14.2 µM]	·
CCc1ccc(N(CC)C(=O)c2ccc3c(=O)n4c(nc3c2)CCCCC4)cc1	-24%[46.1 µM]	·	-21	-20%[46.1 µM]	40µM*
O=C1C(c2ccnc3ccccc23)=C(O)c2ccccc21	2.8µM*	-18%	-27	?	-82%
CCCNC(=O)C1CCN(Cc2cc3ccccc3n2Cc2ccccc2)CC1	?	·	-19	·	-29%
SMILES	Lassa entry inh	HCV inh	HCMV inh	Marburg entry inh	FMDV antiviral
Cc1ccc(-c2nn(-c3ccccc3)cc2C=C2C(=O)CC(C)(C)CC2=O)cc1	-1%	-23%	121	-22%	-75%
CC(C)CN(CCNC(=O)c1cc(-c2ccc(Cl)s2)nc2ccccc12)CC(C)C	16%[46.1 µM]	·	-17	3%[46.1 µM]	-10%
Cc1ccc([C@H]2/C(=C(\O)c3cnn(-c4ccccc4)c3C)C(=O)C(=O)N2CCN2CCOCC2)o1	·	·	·	10%	·
O=C(CN1C(=O)S/C(=C\c2ccccc2F)C1=O)NC1CCS(=O)(=O)C1 (stereo not given)	18%[46.1 µM]	19%	-62*	3%[46.1 µM]	-13%
CCN1C(=O)CS/C1=N\S(=O)(=O)c1ccc(Cl)cc1	-5%	16%	4	0%[46.1 µM]	-15%
CN=c1scc(-c2ccccc2F)n1/N=C(\C)c1cccnc1	?	32µM*	-12	?	-8%
COc1ccc(O)c(C2Nc3ccccc3-n3c(-c4ccccc4)c4c(=O)n(C)c(=O)n(C)c4c32)c1 (stereo not given)	10%[46.1 µM]	·	?	2%[46.1 µM]	40µM*
O=C1c2ccccc2C(=O)C1c1ccnc2ccccc12	?	-9%	-17	7.3µM*	-55%
COc1ccc(-c2cc(C3CCN(Cc4cccc(C(F)(F)F)c4)CC3)[nH]n2)cc1	?	?	?	10µM*	?
CCN(CC)CC(O)Cn1c(C)c(-c2ccccc2)c2cc([N+](=O)[O-])ccc21 (stereo not given)	?	14µM*	-68*	?	-12%
CCCCOC(=O)c1[nH]c2c(c1C)C(=O)CC(c1cc(OC)c(OC)c(OC)c1)C2 (stereo not given)	·	2.5µM*	-63*	7%	16µM*
Oc1cc(-c2nc3ccccc3s2)cc2c1OCCN(Cc1cccn1-c1ccc(Cl)cn1)C2	·	·	·	·	26%
[O-][N+]1=c2ccc(Nc3ccccc3)cc2=NC12CCCCC2	?	?	?	2.2µM*	-8%
O=C(Cn1cc(S(=O)(=O)c2ccccc2)c(=O)c2cc3c(cc21)OCO3)Nc1ccccc1	-10%[46.1 µM]	·	-12	10%[46.1 µM]	3%
Cc1cccnc1Nc1nc(-c2ccc(O)cc2)cs1	-29%	10µM*	63	?	·
O=C1NC(=O)[C@H](c2cn(-c3ccccc3)nc2-c2ccc(F)cc2)N1	·	·	·	2%	·
Cc1c(Cl)cccc1NC(=S)NC(=O)c1cncc(Br)c1	3.2µM*	6%	-65*	-5%[46.1 µM]	-8%
Cc1ccc(CCNC(=O)CCCc2nnc3n(C)c(=O)c4sccc4n23)cc1	-11%[46.1 µM]	·	-13	-8%[46.1 µM]	-2%
CCOC(=O)C1CCN(C(=O)COc2ccc(N(C)S(=O)(=O)c3ccc(C)cc3)cc2)CC1	0%	-10%	-102*	-3%[14.2 µM]	-20%
CCOC(=O)C(O)(c1ccc(N(CC)C(=O)OC)cc1)C(F)(F)F (stereo not given)	?	-9%	15	-8%	-4%
COc1cccc(CNc2nc3ccccc3n2CCN2CCCCC2)c1OC	?	-4%	66	11µM*	-23%
Cc1ccc(CN2CCN(C3CCN(C(=O)Nc4ccccc4C(F)(F)F)CC3)C(=O)C2=O)cc1	-2%[46.1 µM]	·	18	·	2%
C[C@@H]1O[C@@H](O[C@@H]2C=C3CCC4C(CC[C@]5(C)[C@@H](c6ccc(=O)oc6)CC[C@]45O)[C@@]3(C)CC2)[C@H](O)[C@H](O)[C@H]1O (stereo not given in full)	·	?	-99*	·	?
Cc1ccc(NC(=O)c2ccccc2NS(=O)(=O)c2ccc(F)cc2)cc1S(=O)(=O)N1CCCCC1	?	?	-98*	?	?
